From the supplement of paper PMC9950053
Counter-ions that a name gives are not always drawn.

system: Danio rerio larvae (5 dpf); assay: combined optomotor response (time in upper well half, down vs up moving lines, periods 7-14) minus DMSO control (percentage points); higher = stronger optomotor response than DMSO larvae; settings: 10 µM; exposure time: 3 h pre-incubation + 3 h imaging

Row | SMILES | combined optomotor response
1 | CC1CNc2c(cccc2S(=O)(=O)N[C@@H](CCCNC(=N)N)C(=O)N2CC[C@@H](C)C[C@@H]2C(=O)O)C1 (some centres undefined) [Argatroban] | 3.86
2 | NC(=O)c1ncn([C@@H]2O[C@H](CO)[C@@H](O)[C@H]2O)n1 [Ribavirin] | 5.43
3 | Clc1ccc(COC(Cn2ccnc2)c2ccc(Cl)cc2Cl)c(Cl)c1 (centres undefined) [Miconazole nitrate] | -12.3
4 | CC(C)n1c(/C=C/C(O)CC(O)CC(=O)O)c(-c2ccc(F)cc2)c2ccccc21 (centres undefined) [Fluvastatin sodium] | -0.348
5 | O=c1[nH]c(=O)n([C@H]2C[C@H](O)[C@@H](CO)O2)cc1C(F)(F)F [Trifluorothymidine] | 5.31
6 | CCOc1cc(CC(=O)N[C@@H](CC(C)C)c2ccccc2N2CCCCC2)ccc1C(=O)O [Repaglinide] | 2.6
7 | CCCc1nc2c(C)cc(-c3nc4ccccc4n3C)cc2n1Cc1ccc(-c2ccccc2C(=O)O)cc1 [Telmisartan] | 2.86
8 | O=C(Nc1c(Cl)cncc1Cl)c1ccc(OC(F)F)c(OCC2CC2)c1 [Roflumilast] | -6.05
9 | Clc1ccccc1C(c1ccccc1)(c1ccccc1)n1ccnc1 [Clotrimazole] | -7.18
10 | CC(C)C(=O)OCC(=O)[C@@]12O[C@H](C3CCCCC3)O[C@@H]1C[C@H]1[C@@H]3CCC4=CC(=O)C=C[C@]4(C)[C@H]3[C@@H](O)C[C@@]12C [Ciclesonide] | 1.14
11 | CN1CC[C@@H](NC(=O)Nc2ccc(C#N)cc2)C[C@@H]1c1nc2ccccc2[nH]1 | -1.72
12 | CCN(CC)CCNC(=O)c1c(C)[nH]c(/C=C2\C(=O)Nc3ccc(F)cc32)c1C [Sunitinib malate] | 2.67
13 | Cc1c(-c2ccc(O)cc2)n(Cc2ccc(OCCN3CCCCCC3)cc2)c2ccc(O)cc12 [Bazedoxifene acetate] | -0.163
14 | CC(C)(C)NC(=O)[C@@H]1C[C@@H]2CCCC[C@@H]2CN1C[C@@H](O)[C@H](Cc1ccccc1)NC(=O)[C@H](CC(N)=O)NC(=O)c1ccc2ccccc2n1 [Saquinavir mesylate] | -2.96
15 | CC(C)c1nc(N(C)S(C)(=O)=O)nc(-c2ccc(F)cc2)c1/C=C/[C@@H](O)C[C@@H](O)CC(=O)O [Rosuvastatin calcium] | 6.26
16 | CC[C@H](C)C(=O)O[C@H]1C[C@@H](C)C=C2C=C[C@H](C)[C@H](CC[C@@H]3C[C@@H](O)CC(=O)O3)[C@H]21 [Lovastatin] | 5.24
17 | C[C@H]1C[C@@H]2[C@H]([C@@H](O)C[C@@]3(C)[C@H]2CC[C@]3(O)C(=O)CO)[C@@]2(C)C=CC(=O)C=C12 [Methylprednisolone] | 8.85
18 | Cn1cnc([N+](=O)[O-])c1Sc1ncnc2[nH]cnc12 [Azathioprine] | 2.29
19 | COc1ccccc1OCCNCC(O)COc1cccc2[nH]c3ccccc3c12 (centres undefined) [Carvedilol] | -1.8
20 | O=C(O)CCCc1ccccc1 [Sodium 4-Phenylbutyrate] | 4.62
21 | COc1c(C)c2c(c(O)c1C/C=C(\C)CCC(=O)OCCN1CCOCC1)C(=O)OC2 [Mycophenolate mofetil] | 12.9
22 | Cc1cn([C@H]2C=C[C@@H](CO)O2)c(=O)[nH]c1=O [Stavudine] | 7.54
23 | CCOc1ccccc1OCCN[C@H](C)Cc1ccc(OC)c(S(N)(=O)=O)c1 [Tamsulosin hydrochloride] | 4.93
24 | CN/C(=N\CCSCc1nc[nH]c1C)NC#N [Cimetidine] | 0.13
25 | CCOC(=O)[C@H](CCc1ccccc1)N[C@@H](C)C(=O)N1[C@H](C(=O)O)C[C@@H]2CCC[C@@H]21 [Ramipril] | 3.49
26 | Nc1ccn([C@@H]2O[C@H](CO)[C@@H](O)C2(F)F)c(=O)n1 [Gemcitabine hydrochloride] | 1.86
27 | CC1=Nc2ccc(Cl)cc2S(=O)(=O)N1 [Diazoxide] | 2.18
28 | CCCCC(=O)N(Cc1ccc(-c2ccccc2-c2nnn[nH]2)cc1)[C@H](C(=O)O)C(C)C [Valsartan] | 7.07
29 | COc1cccc2c1C(=O)c1c(O)c3c(c(O)c1C2=O)C[C@@](O)(C(=O)CO)C[C@@H]3O[C@H]1C[C@H](N)[C@H](O)[C@H](C)O1 [Doxorubicin hydrochloride] | -1.96
